The nature of experiment [1]: Primary qHTS for small molecule stabilizers of the endoplasmic reticulum resident proteome: Secreted ER Calcium Modulated Protein (SERCaMP) assay (AID 1508630; active = well fitted curve in the direction sought with a large enough effect; an effect the other way counts as inactive or inconclusive). Summed up:
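GLuc-SERCaMP-expressing SH-SY5Y cells, pretreated 16 h with compound, are challenged with thapsigargin to empty ER calcium stores; after 4 h, coelenterazine is added directly to the medium and luminescence is imaged.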
On the technique in general: In qHTS, concentration-response curves come from the screen itself.

A short description of experiment [2]: A High-Content qHTS Against Drug Library for the Identification of Small Molecules that Inhibit DYT1 Early Onset Primary Dystonia-Associated Cell Pathology (AID 1645839; calls by dose curve; note: series mostly up to about 46 µM). Summed up: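 Flp-In T-REx 293 cells with tetracycline-inducible EGFP-delE hTOR1A (WT EGFP-hTOR1A as reference), 800 cells/well; compound added with tetracycline, 48 h at 37 C. Fixed, permeabilized cells imaged; %pathology (punctate TorsinA) primary, cell count counterscreen.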

Experiment [3] concerns the target Cytochrome P450 2D6 (Homo sapiens) (UniProt P10635). Nature of the experiment: Cytochrome P450 family 2 subfamily D member 6 (CYP2D6) small molecule antagonists: luciferase biochemical (cell-free) qHTS assay (AID 1645840). Note: nearly all actives have a fitted effect of over 55% in size. Note: potency is the fitted concentration of half-maximal effect. A digest of the protocol: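 P450-Glo luminescent screen: recombinant CYP2D6 enzyme–proluciferin substrate mix preincubated with compound 10 min at room temperature, then NADPH regeneration added for 1 h at room temperature. Detection reagent added for 20 min; luciferin light read as relative luminescence units.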

Experiment [4] addresses Cytochrome P450 2C9 (Homo sapiens) (UniProt P11712). Nature of the experiment: Cytochrome P450 family 2 subfamily C member 9 (CYP2C9) small molecule antagonists: luciferase biochemical (cell-free) qHTS assay (AID 1645842). Note: nearly all actives have a fitted effect of over 55% in size. Note: potency is the fitted concentration of half-maximal effect. A digest of the protocol:
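Luminescence, after 20 min with luciferin detection reagent, reflected CYP2C9 turnover during a 1 h NADPH-driven reaction at 37C. Enzyme-substrate mix contained 0.4% bovine serum albumin and was preincubated with compound 10 min at room temperature.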

The target of experiment [5] is Cytochrome P450 3A4 (Homo sapiens) (UniProt P08684). Description: Cytochrome P450 family 3 subfamily A member 4 (CYP3A4) small molecule antagonists: luciferase qHTS assay (AID 1645841). Note: nearly all actives have a fitted effect of over 45% in size. Summed up: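 P450-Glo CYP3A4 enzyme with proluciferin substrate preincubated 10 min with compound at room temperature, then NADPH regeneration 1 h. Luciferin detection reagent added for 20 min; luminescence recorded. Ketoconazole positive control.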
Sequence of Cytochrome P450 3A4 (Homo sapiens) (P08684 whole entry, looked up): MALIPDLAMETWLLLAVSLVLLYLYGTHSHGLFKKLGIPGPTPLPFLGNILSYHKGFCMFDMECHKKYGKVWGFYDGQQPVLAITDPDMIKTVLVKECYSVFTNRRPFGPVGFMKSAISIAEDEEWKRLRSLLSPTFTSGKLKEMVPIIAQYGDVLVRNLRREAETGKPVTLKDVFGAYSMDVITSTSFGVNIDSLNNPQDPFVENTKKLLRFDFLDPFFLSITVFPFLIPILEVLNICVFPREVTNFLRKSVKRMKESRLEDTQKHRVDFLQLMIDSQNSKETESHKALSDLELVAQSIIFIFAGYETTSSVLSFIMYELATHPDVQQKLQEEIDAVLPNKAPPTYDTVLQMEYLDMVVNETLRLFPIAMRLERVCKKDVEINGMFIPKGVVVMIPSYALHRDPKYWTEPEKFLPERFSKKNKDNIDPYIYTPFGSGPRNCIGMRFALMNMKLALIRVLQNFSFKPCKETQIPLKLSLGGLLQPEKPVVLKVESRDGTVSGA

A short description of experiment [6]: Primary qHTS for inhibitors of nuclear receptor binding SET domain protein 2 (NSD2) in an isogenic RCH-ACV NSD2 p.E1099K mutant (9B) (AID 1645876; active = well fitted curve in the direction sought with a large enough effect; an effect the other way counts as inactive or inconclusive; note: nearly all actives have a fitted effect of over 70% in size).

Records with an inconclusive call do not appear. Calls of active or inactive are those of the source. Unless noted, calls come from the whole dose curve; as a rule, active = well fitted curve in the direction sought with a large enough effect in the repeat runs; inconclusive = weak or mixed curves; inactive = no such curve, though single readings can be large; an effect the other way counts as inactive or inconclusive. Where a SMILES comes first, the peptide text is derived from it. [ ]: non-standard residue; d: D form. pGlu = O=C1CC[C@@H](C(=O)O)N1

Sequence of Cytochrome P450 2D6 (Homo sapiens) (P10635 whole entry, looked up): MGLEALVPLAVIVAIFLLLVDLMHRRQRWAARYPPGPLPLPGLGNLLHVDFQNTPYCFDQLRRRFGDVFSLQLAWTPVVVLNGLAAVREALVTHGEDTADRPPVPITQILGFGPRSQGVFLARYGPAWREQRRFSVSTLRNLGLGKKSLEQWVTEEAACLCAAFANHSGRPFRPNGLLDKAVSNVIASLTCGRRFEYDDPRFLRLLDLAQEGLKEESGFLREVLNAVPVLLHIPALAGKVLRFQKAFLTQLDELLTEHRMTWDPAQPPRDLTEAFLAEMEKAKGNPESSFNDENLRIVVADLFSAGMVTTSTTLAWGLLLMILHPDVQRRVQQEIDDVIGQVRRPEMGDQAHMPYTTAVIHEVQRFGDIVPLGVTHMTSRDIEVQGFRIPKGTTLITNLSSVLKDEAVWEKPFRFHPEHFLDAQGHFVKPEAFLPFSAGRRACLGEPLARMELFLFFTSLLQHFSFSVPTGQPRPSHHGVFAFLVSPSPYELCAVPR
Sequence of Cytochrome P450 2C9 (Homo sapiens) (P11712 whole entry, looked up): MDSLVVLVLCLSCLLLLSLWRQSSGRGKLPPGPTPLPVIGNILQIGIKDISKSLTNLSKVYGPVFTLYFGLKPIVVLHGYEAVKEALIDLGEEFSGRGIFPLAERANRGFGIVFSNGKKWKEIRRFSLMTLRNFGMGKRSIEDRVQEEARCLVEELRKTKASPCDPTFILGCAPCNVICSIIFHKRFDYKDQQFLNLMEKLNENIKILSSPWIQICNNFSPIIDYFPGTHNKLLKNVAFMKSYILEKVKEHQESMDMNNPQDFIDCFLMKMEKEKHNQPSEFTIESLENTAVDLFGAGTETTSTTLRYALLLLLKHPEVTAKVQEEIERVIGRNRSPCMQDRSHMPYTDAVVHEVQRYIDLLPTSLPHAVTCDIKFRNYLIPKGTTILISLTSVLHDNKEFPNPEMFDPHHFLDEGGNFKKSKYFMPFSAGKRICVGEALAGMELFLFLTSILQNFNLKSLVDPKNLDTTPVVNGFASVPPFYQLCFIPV

`C[N+](C)(CCOc1ccccc1)Cc1cccs1`: the Potency entry in experiment [1], in experiment [2] and in experiment [4] was “inactive” throughout. Moreover, the Potency in experiment [3] was 0.123 µM (active).

Regarding `O=C(CCOCCOCCOCCOCCC(=O)Nc1c(I)cc(I)c(C(=O)O)c1I)Nc1c(I)cc(I)c(C(=O)O)c1I`, the Potency entry in experiment [1], in experiment [2], in experiment [3], in experiment [5], in experiment [4] and in experiment [6] was “inactive” each time.

With `CCOC(=O)OCC/C(SC(=O)OCC)=C(\C)N(C=O)Cc1cnc(C)nc1N`, the Potency result in experiment [1], in experiment [2] and in experiment [4] was “inactive” each time. The Potency in experiment [3] was 2.16 µM (active).

On to `COc1ccc2c(c1)c(CC(=O)OC/C=C(\C)CC/C=C(\C)CCC=C(C)C)c(C)n2C(=O)c1ccc(Cl)cc1`, for which the Potency result in experiment [1] and in experiment [2] was “inactive” in each case. Further, the Potency in experiment [3] was 12.3 µM (active).

Consider `CC1(C)O[C@@H]2C[C@H]3[C@@H]4C[C@H](F)C5=CC(=O)C=C[C@]5(C)[C@@]4(F)[C@@H](O)C[C@]3(C)[C@]2(C(=O)CO)O1`, for which the Potency result in experiment [1], in experiment [2], in experiment [3] and in experiment [4] was “inactive” throughout.

On to `CC(Oc1c(Cl)cccc1Cl)C1=NCCN1` (stereo unspecified), for which the Potency result in experiment [1] and in experiment [2] was “inactive” each time. Also, the Potency in experiment [3] is 8.71 µM (active).

For the molecule `COc1cc2c(cc1OC)C(=O)CC2`, the Potency entry in experiment [1], in experiment [2], in experiment [3] and in experiment [4] was “inactive” throughout.

Regarding `CCNC(=O)[C@@H]1CCCN1C(=O)[C@H](CCCN=C(N)N)NC(=O)[C@H](CC(C)C)NC(=O)CNC(=O)[C@H](Cc1ccc(O)cc1)NC(=O)[C@H](CO)NC(=O)[C@H](Cc1c[nH]c2ccccc12)NC(=O)[C@H](Cc1cnc[nH]1)NC(=O)[C@@H]1CCC(=O)N1` ([pGlu]HWSYGLRP-NHEt), the Potency result in experiment [1], in experiment [2], in experiment [3] and in experiment [4] was “inactive” each time.

`CN(C)C(=O)CNC(=O)Cc1ccccc1`: the Potency result in experiment [1], in experiment [2], in experiment [3], in experiment [5], in experiment [4] and in experiment [6] was “inactive” throughout.

With `CC(=O)N(CC(O)CO)c1c(I)c(C(=O)NCCO)c(I)c(C(=O)NCC(O)CO)c1I` (stereo unspecified), the Potency entry in experiment [1], in experiment [2], in experiment [3], in experiment [5], in experiment [4] and in experiment [6] was “inactive” each time.

As for `C[N+]1(CC2COC(c3ccccc3)(c3ccccc3)O2)CCCCC1` (stereo unspecified), the Potency result in experiment [1], in experiment [2] and in experiment [4] was “inactive” throughout. The Potency in experiment [3] is 1.51 µM (active).

As to `O=C(O)C1CCC1`, the Potency result in experiment [1], in experiment [2], in experiment [3], in experiment [5], in experiment [4] and in experiment [6] was “inactive” each time.

For the molecule `CCCCCC1Nc2cc(C(F)(F)F)c(S(N)(=O)=O)cc2S(=O)(=O)N1` (stereo unspecified), the Potency entry in experiment [1], in experiment [2], in experiment [5] and in experiment [6] was “inactive” throughout. In addition, the Potency in experiment [3] was 3.89 µM (active); in experiment [4], 1.95 µM (active).

With `O=C(O)CNC(=O)CNC(=O)CNC(=O)CSC(=O)c1ccccc1`, the Potency result in experiment [1], in experiment [2], in experiment [3] and in experiment [4] was “inactive” throughout.

Take `CO[C@]1(NC(=O)CSC(F)F)C(=O)N2C(C(=O)O)=C(CSc3nnnn3CCO)CO[C@H]21`: the Potency entry in experiment [1], in experiment [2], in experiment [3] and in experiment [4] was “inactive” in each case.

`CCCCCC(=O)O[C@]1(C(C)=O)CC[C@H]2[C@@H]3CCC4=CC(=O)CC[C@]4(C)[C@H]3CC[C@@]21C`: the Potency result in experiment [1] and in experiment [2] was “inactive” each time. Also, the results for the Potency in experiment [3] and in experiment [4] were 13.8 µM (active) and 4.9 µM (active), respectively.

For `O=c1[nH]sc2cc(Cl)ccc12`, the Potency result in experiment [1], in experiment [2] and in experiment [3] was “inactive” each time.

On to `COc1ccc2nc(SCc3ncc(C)c(OC)c3C)[nH]c2c1`, for which the Potency result in experiment [1], in experiment [2] and in experiment [4] was “inactive” in each case. For the same molecule, in experiment [3], the Potency is 12.3 µM (active).

Regarding `CCNC(=O)NCCCOc1cccc(CN2CCCCC2)c1`, the Potency result in experiment [1] and in experiment [2] was “inactive” each time.

Regarding `CCOC(=O)CN1CCCC1=O`, the Potency entry in experiment [1], in experiment [2], in experiment [3], in experiment [5], in experiment [4] and in experiment [6] was “inactive” each time.

In the case of `CCOc1ccc(NS(=O)(=O)c2ccc(N)cc2)nn1`, the Potency result in experiment [1], in experiment [2], in experiment [3], in experiment [4] and in experiment [6] was “inactive” each time.

For the molecule `CCCC(=O)O[C@]1(C(=O)COC(=O)CC)CC[C@H]2[C@@H]3CCC4=CC(=O)CC[C@]4(C)[C@H]3[C@@H](O)C[C@@]21C`, the Potency entry in experiment [1], in experiment [2], in experiment [3], in experiment [5], in experiment [4] and in experiment [6] was “inactive” in each case.

Consider `CNC[C@H](O)[C@@H](O)[C@H](O)[C@H](O)CO`, for which the Potency entry in experiment [1], in experiment [2], in experiment [3] and in experiment [4] was “inactive” in each case.

Consider `CC(C)C(=O)Nc1cccc(C2CN3CCSC3=N2)c1` (stereo unspecified), for which the Potency result in experiment [1], in experiment [2] and in experiment [3] was “inactive” in each case.

Regarding `O=C(O)[C@@H](O)[C@H](O)[C@H](O)[C@@H](O)C(=O)O`, the Potency result in experiment [1], in experiment [2], in experiment [3], in experiment [5], in experiment [4] and in experiment [6] was “inactive” each time.

`CO[C@@]1(NC(=O)CSC[C@@H](N)C(=O)O)C(=O)N2C(C(=O)O)=C(CSc3nnnn3C)CS[C@@H]21`: the Potency entry in experiment [1], in experiment [2], in experiment [3], in experiment [5], in experiment [4] and in experiment [6] was “inactive” throughout.

For `COc1cc(/C=C/C(N)=O)cc(OC)c1OC`, the Potency entry in experiment [1], in experiment [2], in experiment [3] and in experiment [4] was “inactive” each time.

Take `COc1cc2nc(Cl)nc(N)c2cc1OC`: the Potency entry in experiment [1], in experiment [2], in experiment [3] and in experiment [4] was “inactive” throughout.

Regarding `C[C@]12CCC(=O)C=C1CC[C@@H]1[C@@H]2[C@@H](O)C[C@@]2(C)[C@H]1CC[C@]2(O)C(=O)COC(=O)CCC(=O)O`, the Potency entry in experiment [1], in experiment [2], in experiment [3] and in experiment [4] was “inactive” throughout.

In the case of `Nc1ncnc2nc[nH]c12`, the Potency entry in experiment [1], in experiment [2], in experiment [3], in experiment [5], in experiment [4] and in experiment [6] was “inactive” throughout.

`CNC(=O)c1cnn(-c2nc(N)c3ncn([C@@H]4O[C@H](CO)[C@@H](O)[C@H]4O)c3n2)c1`: the Potency result in experiment [1], in experiment [2], in experiment [3] and in experiment [4] was “inactive” in each case.

Turning to `OC(CCCN1CCCCC1)(c1ccccc1)c1ccccc1`, the Potency result in experiment [1] and in experiment [2] was “inactive” in each case. In addition, the Potency in experiment [3] is 0.138 µM (active).

Consider `CO[C@@H]1[C@@H](O[C@@H]2O[C@H](C)[C@@H](O[C@H]3C[C@@](C)(O)[C@@H](O)[C@H](C)O3)[C@H](N(C)C)[C@H]2O)[C@@H](CC=O)C[C@@H](C)[C@@H](O[C@@H]2CC[C@H](N(C)C)[C@@H](C)O2)/C=C/C=C/C[C@@H](C)OC(=O)C[C@H]1OC(C)=O`, for which the Potency entry in experiment [1], in experiment [2], in experiment [3] and in experiment [4] was “inactive” in each case.

These data come from PubChem BioAssay (NCATS).
